From PubChem
Rows were chosen to be rich in hits. Some 16% of all compounds tested hit in one or more screens of this group.
TDP1 cell CPT: qHTS for Inhibitors of human tyrosyl-DNA phosphodiesterase 1 (TDP1): qHTS in cells in presence of CPT; chicken DT40 Tdp1-/-;hTDP1 cells + 20 nM CPT, ATP luminescence, 48 h; Potency, µM (top dose mostly 46.2 µM), for inactives: top-dose activity change, negative = growth inhibition, most hits filed as inhibitors; 12% of 420,000 active; note: potency is the fitted concentration of half-maximal effect; % is set by controls: 0 for no effect and ±100 for the full control effect; nearly all actives have a fitted effect of over 55% in size
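Chicken DT40 Tdp1-/- cells stably complemented with human TDP1 were seeded at 400 cells/well in medium containing 20 nM camptothecin, exposed to pin-transferred compounds, and grown at 37 °C for at least 48 hr. Viability was read as ATP luminescence.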
miR-21 reporter: qHTS Assay for Modulators of miRNAs and/orActivators of miR-21. AID 2288, 2010. HeLa miR-21 FLuc reporter, luciferase, 48 h. Potency, µM (series often up to 38.3 µM), without a hit: top-dose activity change, positive = activation, usual class: activators. 340,000 tested, under 10 active;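 note: % of control where 0% means no effect; miR-21 action dims this reporter so a rising signal means less miR-21 action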
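HeLa cells endogenously expressing miR-21, stably carrying CMV-driven firefly luciferase with a downstream miR-21 binding site, 2000 cells/well. Titrations up to approximately 40 uM, 48 hours; luciferase luminescence read.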
uPA generation: qHTS for Inhibitors of Cell Surface uPA Generation; cell surface uPA generation assay, qHTS; Potency, µM (series often up to 38.3 µM), for the others: at the top dose activity change, negative = inhibition, most hits filed as inhibitors; 0.31% of 330,000 active; AID 540303, 2011; active = well fitted inhibition curve with a large enough effect; inconclusive = small, poorly fitted or top-dose-only effect; inactive = no such curve, though single readings can be large or run the other way; tested in mouse RAW 264.7 cells; note: potency is the fitted concentration of half-maximal effect; % is set by controls: 0 for no effect and ±100 for the full control effect; nearly all actives have a fitted effect of over 55% in size
TDP1 block: qHTS Assay for Inhibitors of Tyrosyl-DNA Phosphodiesterase (TDP1). Potency, µM (series often up to 130 µM), for inactives: top-dose activity change, negative = inhibition, actives largely listed as inhibitors. Tyrosyl-DNA phosphodiesterase 1 (Homo sapiens), Q9NUW8. 0.28% of 350,000 active. recombinant TDP1, AlphaScreen DNA substrate cleavage; note: potency is the fitted concentration of half-maximal effect; % is set by controls: 0 for no effect and ±100 for the full control effect; nearly all actives have a fitted effect of over 40% in size
Target sequence (Q9NUW8 whole entry, looked up): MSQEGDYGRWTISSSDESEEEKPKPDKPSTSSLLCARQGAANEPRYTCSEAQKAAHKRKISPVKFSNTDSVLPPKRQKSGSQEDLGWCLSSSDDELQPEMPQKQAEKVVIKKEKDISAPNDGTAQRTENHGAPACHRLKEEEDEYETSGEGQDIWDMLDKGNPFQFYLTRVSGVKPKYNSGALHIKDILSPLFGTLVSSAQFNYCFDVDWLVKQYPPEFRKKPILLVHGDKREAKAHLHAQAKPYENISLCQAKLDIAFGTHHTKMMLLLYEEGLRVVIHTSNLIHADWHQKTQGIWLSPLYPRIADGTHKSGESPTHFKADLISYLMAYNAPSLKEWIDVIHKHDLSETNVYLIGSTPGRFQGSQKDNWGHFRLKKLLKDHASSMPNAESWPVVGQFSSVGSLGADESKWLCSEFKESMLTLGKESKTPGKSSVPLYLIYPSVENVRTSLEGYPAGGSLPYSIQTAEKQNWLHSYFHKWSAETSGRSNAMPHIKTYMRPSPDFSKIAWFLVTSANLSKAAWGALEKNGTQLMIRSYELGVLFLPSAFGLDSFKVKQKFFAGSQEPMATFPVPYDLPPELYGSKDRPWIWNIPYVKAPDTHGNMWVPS
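E. coli-derived human Tdp1, 1 nM final. Cpd preinc 15 min RT; substrate 15 nM final, 5 min RT; AS bead mix 10 ug/ml final, 10 min RT. Signal loss = tyrosine-FITC cleavage. No-enzyme wells = max signal.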
DT40 TDP1 no CPT: qHTS for Inhibitors of human tyrosyl-DNA phosphodiesterase 1 (TDP1): qHTS in cells in absence of CPT | DT40 Tdp1-/- hTDP1 cells, no CPT, ATP luminescence, 48 h | Potency, µM (top dose mostly 46.2 µM), for the others: at the top dose activity change, negative = growth inhibition, usual class: inhibitors | 15% of 420,000 active | AID 686978, 2013; note: potency is the fitted concentration of half-maximal effect; % is set by controls: 0 for no effect and ±100 for the full control effect; nearly all actives have a fitted effect of over 55% in size
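Growth of hTDP1-complemented DT40 Tdp1-knockout cells is measured by ATP luminescence after at least 48 hr compound exposure at 37 °C, with DMSO substituting for the 20 nM CPT used in the parallel screen.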
An asterisk follows results filed as active; ? = inconclusive; . = not tested or not shown; [ ] = dose if it differs, or a comment. Unless noted, calls come from the whole dose curve; as a rule, active = well fitted curve in the direction sought with a large enough effect; inconclusive = small, poorly fitted or top-dose-only effect, or another doubt; inactive = no such curve, though single readings can be large; an effect the other way counts as inactive or inconclusive.

SMILES	TDP1 cell CPT	miR-21 reporter	uPA generation	TDP1 block	DT40 TDP1 no CPT
O=C1C(Nc2ccccc2)=C(N2CCCCC2)C(=O)c2ccccc21	18µM*	17%	-5%	1%	9.2µM*
O=c1c2cn[nH]c2nc(SCc2c(F)cccc2F)n1-c1ccc(Cl)cc1	?	12%	2%	8%	?
C/C(=N\NC(=O)C1(C)CC1(Br)Br)c1cccc(NC(=O)C2CCC2)c1 (stereo unspecified)	18µM*	14%	-1%	2%	26µM*
CCCCCCCOC(=O)C[N+](C)(C)CCOC1CC2CCC1(C)C2(C)C (stereo unspecified)	1.5µM*	?	-19%	-6%	1.6µM*
CCN(C[C@H]1N[C@@](C)(C(=O)OC)[C@H]2C(=O)N(Cc3ccccc3)C(=O)[C@@H]12)C(=O)c1ccc(F)cc1	?	.	-2%	1%	-7%
CCN1C(=O)c2ccccc2Sc2ccc(NC(C)=O)cc21	1%	26%	.	4%	-2%
O=C(CN1C(=O)NC(c2ccccc2)(c2ccccc2)C1=O)N1CCN(c2ccccc2F)CC1	?	.	-16%	1%	4.1µM*
CCN1C(=O)C(O)(c2c(C)[nH]c3ccccc23)c2ccccc21 (stereo unspecified)	?	3%	.	-2%	?
CC[C@H](C)/C=C(C)/C=C/C(=O)Cc1cc(O)c(C)c(O)c1C=O	?	3%	4%	.	?
O=C1CC[C@@H]2CC3(C[C@@H]4CCN1[C@H]24)Nc1ccccc1NC3=NC1CCCCC1 (stereo partly specified)	?	.	-10%	.	-6%
O=C(C1CCCN(S(=O)(=O)c2cccc3nonc23)C1)N1CCN(c2ccccc2Cl)CC1 (stereo unspecified)	23µM*	17%	-8%	-2%[12.3 µM]	16µM*
N#CCCn1cc(C=C(C#N)C#N)c(-c2ccc(-c3ccccc3)cc2)n1	?	-27%	-11%	6%	?
COc1ccc(S(=O)(=O)N2CCCCC2c2cc(C(=O)N3CCOCC3)no2)cc1 (stereo unspecified)	-22%	.	.	.	-5%
Cc1cc(C(=O)Nc2ccncc2)ccc1[N+](=O)[O-]	?	-25%	-12%	.	15µM*
NC(=O)c1c(N)sc2c1CCCC2	-4%	-14%	-3%	-10%	6%
COC(=O)c1c(C)cc(OC(=O)c2c(C)cc(O)c(C=O)c2O)c(C)c1O	5.8µM*	.	.	3%	4.1µM*
CCCCCC(O)(c1ccccc1)C(CN1CCOCC1)c1ccccc1 (stereo unspecified)	?	17%	-21%	.	?
N#Cc1c(NC(=O)CSc2nnnn2C2CCCCC2)sc2c1CCCC2	?	1%	3%	7%	16µM*
C#CCNC(=O)C1=C[C@H](c2ccc(C(F)(F)F)cc2)C[C@H](OCCCCO)O1	?	-19%	3%	-1%	0%
COc1cc(-c2nnc(SCC(=O)c3ccc(C)cc3)o2)cc(OC)c1OC	?	0%	8%	5%	23µM*
CCOC(=O)N1CCN(C(=O)c2ccc(Cn3c(=S)[nH]c4cc(OCC)c(OCC)cc4c3=O)cc2)CC1	10µM*	0%	-2%	3%	9.2µM*
O=c1c2ccccc2n(Cc2ccccc2F)c(=O)n1-c1cccc(F)c1	?	-6%	.	4%	15µM*
COc1ccccc1NC(=O)Nc1nc(C(N)Cc2ccc(Cl)cc2)cs1 (stereo unspecified)	9.2µM*	.	.	.	23µM*
CCC1=NN(C(=O)c2ccc(Br)cc2)C(O)(c2ccccc2)C1 (stereo unspecified)	5.8µM*	-7%	-1%	3%	6.5µM*
O=C(CCNc1n[nH]c(=O)[nH]c1=O)N/N=C/c1ccc(Cl)cc1	6%	1%	-12%	-5%	-16%
C=CCN(C(=O)c1cccc(C(F)(F)F)c1)C1(C(=O)Nc2ccccc2)CCN(C(C)C)CC1	?	-5%	2%	2%	?
Cc1ccc(C(=O)Nc2ccccc2N2CCCCC2)cc1	-11%	-4%	4%	.	?
